Records with an inconclusive call do not appear. Calls of active or inactive are those of the source. Unless noted, no rule for the calls is given here.
How the values were obtained:
[1] = qHTS profiling of the MIPE4 collection as inhibitors of Plasmodium falciparum (DD2) proliferation (AID 743345); conditions: P. falciparum Dd2 in erythrocytes, SYBR Green DNA, 72 h; at 28.5 µM (top of the series) unless noted
How it was run: (§1)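 Erythrocytes infected with P. falciparum (0.3% parasitemia, 2.5% hematocrit) incubated with compounds 72 h at 37 C, 5% CO2. Lysis with saponin/Triton buffer containing SYBR Green I, overnight at room temperature in the dark; DNA fluorescence (485/535 nm) normalised to 0.29 uM artemisinin and DMSO.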

[2] = qHTS profiling of the MIPE4 collection as inhibitors of Plasmodium falciparum (DD2) proliferation (Rep 2) (AID 743346); conditions: P. falciparum Dd2 in erythrocytes, SYBR Green DNA, 72 h; at 28.5 µM (top of the series) unless noted
How it was run: as §1

[3] = qHTS profiling of the MIPE4 collection as inhibitors of Plasmodium falciparum (HB3) proliferation (AID 743347);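 also: plate controls were DMSO vehicle wells for no effect and artemisinin wells for full effect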; conditions: P. falciparum HB3 in erythrocytes, SYBR Green DNA, 72 h; at 28.5 µM (top of the series) unless noted
How it was run: as §1

[4] = High-throughput drug toxicity screening in the BPDCN cell line Gen2.2 (AID 1224824); conditions: Gen2.2 BPDCN cells; at 45.8 µM (top of the series) unless noted;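 also: cells exposed to compounds for 48 h before reading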
How it was run: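 CellTiter-Glo luminescence read after 48 h compound exposure at 37 C defines viability; percent activity set with DMSO as 100% and bortezomib (9.2 uM final) as 0%. 500 exponentially growing cells per well, RPMI plus 10% FBS.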

[5] = High-throughput drug toxicity screening in the BPDCN cell line Cal-1 (AID 1224825); conditions: Cal-1 BPDCN cell viability, qHTS; at 45.8 µM (top of the series) unless noted
How it was run: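 500 Cal-1 cells/well, RPMI + glutamine + 10% FBS (phenol red-free); cpd added by pin tool; 48 h, 37C, 5% CO2; CTG 15 min RT, lumi read. Normalised: DMSO 100%, bortezomib 9.2 uM 0%.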

[6] = qHTS profiling of the MIPE4 collection as inhibitors of Plasmodium falciparum (3D7) proliferation (AID 743344);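 also: scaled between DMSO vehicle wells and 0.29 µM artemisinin as full inhibition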; conditions: P. falciparum 3D7 in erythrocytes, SYBR Green DNA fluorescence, 72 h; at 28.5 µM (top of the series) unless noted
How it was run: as §1

[7] = qHTS assay for cell viability of the p53RE-bla HCT-116 cell line (AID 743292; active = well fitted cell-killing curve with a large enough effect; also: % is scaled to controls: 0 for no effect and ±100 for the full control effect; nearly all actives have a fitted effect of over 55% in size)
How it was run: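 Viability of compound-treated p53RE-bla HCT-116 cells is taken from ATP-dependent luciferase luminescence. Treatment lasts 16 h at 37 C after a 5 h settling period; detection follows 30 min at room temperature.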

[8] = qHTS profiling for inhibitors of Plasmodium falciparum (3D7) proliferation (AID 743322);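 also: infected erythrocytes exposed to compound for 72 h before lysis; 100% = DMSO vehicle wells and 0% = 0.29 µM artemisinin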; conditions: P. falciparum 3D7 proliferation; at 28.7 µM (top of the series)
How it was run: as §1

[9] = qHTS profiling for inhibitors of Plasmodium falciparum (DD2) proliferation (AID 743323); conditions: lower = more inhibition; at 28.7 µM (top of the series)
How it was run: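 Parasite DNA quantified by SYBR Green fluorescence (ex 485, em 535 nm) after saponin/Triton lysis and overnight dark incubation. Cultures: 0.3% parasitemia, 2.5% hematocrit, 72 h, 37 C; data scaled between DMSO and 0.29 uM artemisinin.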

Compound | parasite growth remaining, % of DMSO control (lower = more inhibition) [1] | parasite growth, % of control (lower = inhibition) [2] | growth, % of control [3] | cell viability, % of control (lower = more cytotoxic) [4] | viability (% of control) [5] [%] | parasite growth, % of DMSO control [6] | Potency [7] | remaining parasite growth % (stronger effect = lower value) [8] [%] | activity, percent of control [9] [%]
C#CCN[C@@H]1CCc2ccccc21 | 129% | 95.4% | 103% | 153% | 57.2 |  |  |  | 
NC(=O)c1cccc(N)c1 | 95.5% | 93.2% | 54.9% | 84.2% | 109 | 96.3% |  |  | 
COc1cc2ncnc(Nc3cccc(Cl)c3)c2cc1OC | 27% | 24.1% | 4.11% | 115% | 39.5 | 8.74% |  |  | 
CN1CCCC(n2nc(Cc3ccc(Cl)cc3)c3ccccc3c2=O)CC1 (configuration not stated) | 14% | 7.67% | 2.79% | 9.12% | 7.4 | 5.72% |  |  | 
CC(C(=O)O)c1ccc2c(c1)CC(=O)c1ccccc1S2 (configuration not stated) | 92.6% | 187% | 97.8% | 113% | 19.4 | 69.8% |  |  | 
COc1c(N2CCNC(C)C2)c(F)cc2c(=O)c(C(=O)O)cn(C3CC3)c12 (configuration not stated) | 11.3% | 23.4% | 21.7% | 111% | 78 | 17.5% |  |  | 
O[C@@H](CNC[C@H](O)[C@H]1CCc2cc(F)ccc2O1)[C@@H]1CCc2cc(F)ccc2O1 | 8.23% | 19.2% | 8.28% | 4.81% | 2.75 | 6.58% |  |  | 
CCCc1nc(C)c2c(=O)[nH]c(-c3cc(S(=O)(=O)N4CCN(CC)CC4)ccc3OCC)nn12 | 12.3% | 33.2% | 9.8% | 5.18% | 4.45 | 6.01% |  |  | 
O=C(O)c1ccc(-n2nc(-c3ccccc3O)nc2-c2ccccc2O)cc1 | 107% | 34.2% | 94.6% | 142% | 25.8 |  |  |  | 
C[C@@H](NCCCc1cccc(C(F)(F)F)c1)c1cccc2ccccc12 | 18.5% | 10.9% | 4.3% | 264% | 110 |  |  |  | 
C1CCC(C(CC2CCCCN2)C2CCCCC2)CC1 (configuration not stated) | 7.9% | 7.73% |  | 7.33% | 5.18 |  |  |  | 
CC(C)(C)NC(=O)[C@H]1CC[C@H]2[C@@H]3CC[C@H]4NC(=O)C=C[C@]4(C)[C@H]3CC[C@]12C | 91.7% | 53% |  | 25.5% |  | 60.2% |  |  | 
C[C@@H]1CN(c2c(F)c(N)c3c(=O)c(C(=O)O)cn(C4CC4)c3c2F)C[C@H](C)N1 | 83% [at 9.64 µM] | 34.1% [at 9.64 µM] |  | 89.9% [at 23.2 µM] |  |  |  |  | 
Cc1noc(NS(=O)(=O)c2ccc(N)cc2)c1C | 98.9% | 103% |  | 138% |  |  | inactive |  | 
CCOC(=O)c1ccc(OC(=O)CCCCCN=C(N)N)cc1 | 89.5% | 118% | 80.6% | 186% | 106 |  |  |  | 
CN(C)CCc1c[nH]c2ccc(C[C@H]3COC(=O)N3)cc12 | 92.5% | 73.2% | 91.4% | 88.7% |  |  |  |  | 
Cc1oc(=O)oc1CN1CCN(c2cc3c(cc2F)c(=O)c(C(=O)O)c2n3C(C)S2)CC1 (configuration not stated) | 12.9% | 9.67% |  | 162% |  | 24.1% |  |  | 
Cn1c(=O)c2c(ncn2CC(O)CO)n(C)c1=O (configuration not stated) | 88.3% | 96.6% |  | 104% |  | 85.8% |  |  | 
C[C@]12C=CC(=O)C=C1CC[C@@H]1[C@@H]2C(=O)C[C@@]2(C)[C@H]1CC[C@]2(O)C(=O)CO | 95.7% [at 9.64 µM] | 82.6% [at 9.64 µM] | 104% [at 9.64 µM] | 158% [at 23.2 µM] |  | 93.3% [at 9.64 µM] | inactive |  | 
COC(=O)Nc1nc2ccc(Sc3ccccc3)cc2[nH]1 | 99.3% | 18.7% | 102% | 61% |  |  |  |  | 
C[C@@H]1C[C@H]2[C@@H]3CCC4=CC(=O)C=C[C@]4(C)[C@@]3(Cl)[C@@H](O)C[C@]2(C)[C@@]1(OC(=O)c1ccco1)C(=O)CCl | 7.88% | 10.6% |  | 4.47% |  | 5.2% |  |  | 
N[C@@H](C(=O)N[C@@H]1C(=O)N2C(C(=O)O)=C(Cl)CS[C@H]12)c1ccccc1 | 96.8% | 115% | 97.6% | 133% |  |  |  |  | 
O=NN(CCCl)C(=O)NC1CCCCC1 |  |  |  |  | 102 |  |  |  | 
COc1cc2c(Nc3ccc(Br)cc3F)ncnc2cc1OCC1CCN(C)CC1 | 7.29% | 12.4% |  | 3.75% |  | 5.79% |  | -1.51 | 3.65
CC1(C)[C@H](C(=O)O)N2C(=O)C[C@H]2S1(=O)=O |  |  |  |  | 103 |  |  |  | 
CC[C@H](NC(C)C)[C@H](O)c1ccc(O)c2[nH]c(=O)ccc12 | 107% | 92.5% | 96.3% | 160% | 121 |  |  |  | 
COc1cc(NS(=O)(=O)c2ccc(N)cc2)nc(OC)n1 | 96.8% | 87.6% |  | 129% |  |  |  |  | 
CC(=O)[C@H]1CC[C@H]2[C@@H]3CC=C4C[C@@H](O)CC[C@]4(C)[C@H]3CC[C@]12C | 88.9% | 85.3% | 65.7% | 106% |  |  |  |  | 
